Inconclusive results are not listed. A call without a number means that no potency is given here. Active and inactive are the calls of the source. The call rests on the fitted dose curve; in most records, active means well fitted inhibition curve with a large enough effect; inconclusive means small, poorly fitted or top-dose-only effect; inactive means flat fitted curve, though single readings scatter.
How the values were obtained:
[1] = target: Calcium and integrin-binding protein 1 (Homo sapiens) (UniProt Q99828); experiment: Primary qHTS for Identification of Calcium Integrin Binding Protein 1 (CIB1) Competitor (AID 1508620);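 further: GST tagged CIB1 binding a fluorescein labelled alphaIIb integrin peptide tracer; top concentration of the series differs between compounds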
How it was run: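 CIB1-GST (1 uM final) and compound incubated 15 min at room temperature before adding FITC-alphaIIb peptide tracer (100 nM final). Competition for binding read by fluorescence polarization (ex 480, em 540) after another 15 min at room temperature.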

[2] = Primary qHTS for inhibitors of nuclear receptor binding SET domain protein 2 (NSD2) in an isogenic RCH-ACV NSD2 p.E1099K mutant (9B) (AID 1645876); further: nearly all actives have a fitted effect of over 70% in size; further: potency means the concentration at half of the fitted maximal effect

Sequence of Calcium and integrin-binding protein 1 (Homo sapiens) (Q99828 whole entry, looked up): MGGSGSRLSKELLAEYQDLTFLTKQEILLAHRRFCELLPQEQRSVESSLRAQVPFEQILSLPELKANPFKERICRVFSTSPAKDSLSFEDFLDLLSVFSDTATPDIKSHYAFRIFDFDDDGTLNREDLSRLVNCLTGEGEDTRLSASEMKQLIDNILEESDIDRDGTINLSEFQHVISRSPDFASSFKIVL

Row | Compound | Potency [1] | Potency [2]
1 | CC(C)(O)c1ccc2c(c1)C(O)C[C@H]1[C@](C)(C(=O)O)CCC[C@]21C (some centres undefined) | inactive | inactive
2 | CC1CC[C@]2(C(=O)O)CC[C@]3(C(=O)O)C(=CCC4[C@@]5(C)CC[C@H](OC6OC(C)C(O)C(OC7OC(CO)C(O)C(O)C7O)C6O)C(C)(C)C5CC[C@]43C)C2C1C (some centres undefined) | inactive | inactive
3 | C=C(C)C1CCC2(C(=O)O)CCC3(C(=O)O)C(CCC4C5(C)CCC(O)C(C)(C(=O)O)C5CCC43C)C12 (centres undefined) | inactive | inactive
4 | COc1cc2c3c(cc4ccccc4c3c1O)NC2=O | inactive | inactive
5 | O=C(Nc1ccn[nH]1)c1c(F)cccc1F | inactive | inactive
6 | O=C(/C=C\n1cnc(-c2cc(C(F)(F)F)cc(C(F)(F)F)c2)n1)N1CC(F)(F)C1 | inactive | 0.934 µM (active)
7 | Cc1nc([C@](C)(O)CO)sc1-c1cnc(N)c(O[C@H](C)c2cc(F)ccc2-n2nccn2)c1 | inactive | 8.33 µM (active)
8 | C[C@H]1C(=O)N2c3ccccc3[C@@]3(O)C[C@@H]4C(=O)N[C@](C)(c5nc6ccccc6c(=O)n54)N1[C@@H]23 | inactive | inactive
9 | C=C1CCC2C(C)(C(=O)O)CCCC2(C)C1CC/C(=C\CO)CO (centres undefined) | inactive | inactive
10 | COC(=O)CC(O)CC(O)/C=C/c1c(C)ccc2c1C(O)CC(C)C2 (centres undefined) | inactive | inactive
11 | OC/C=C/C=C/[C@H]1Cc2cc(O)cc(O)c2O1 | inactive | inactive
12 | C/C=C1\[C@H](O[C@@H]2O[C@H](CO)[C@@H](O)[C@H](O)[C@H]2O)OC=C(C(=O)OC)[C@H]1CC(=O)O | inactive | inactive
